Screening results from PubChem BioAssay.
FEN1 inhibitor: human FEN1 inhibition | P39748 | Recombinant FEN1 flap cleavage, fluorescence, 15 min | Potency, µM (top dose mostly 114 µM), hits mostly inhibitors | hit rate 0.35% among 390,000 | AID 588795; further: nearly all actives have a fitted effect of over 65% in size
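In this screen, 50 nM flap DNA substrate was added to 10 nM FEN1 pretreated with compound for 15 min at room temperature; cleavage was followed with reads at 0 and 15 min, and Hill fitting gave concentration–response parameters.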
Pol beta inh-1: DNA polymerase beta (human) inhibition; P06746; Pol beta primer extension/strand displacement, fluorescence kinetic; Potency, µM (doses to about 114 µM), hits mostly inhibitors; hit rate 1.3% among 340,000; AID 485314
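Preincubation: enzyme (10 nM) with compound, 15 min, RT. Reaction: substrate added to 50 nM final. Reads: 0 and 10 min. Analysis: normalized, Hill fit.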
Pol iota inh: inhibitors of human DNA polymerase iota; Q9UNA4; Potency, µM (series often up to 115 µM), usual class: inhibitors; hit rate 1% among 390,000; Pol iota fluorescent replication assay, 10 min
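Fluorescent replication assay read twice, at 0 min and 10 min after adding 50 nM (final) substrate. Enzyme (10 nM) and compounds were first incubated 15 min at room temperature; enzyme-free buffer wells were negative controls.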
POLH inh: inhibitors of human DNA polymerase eta; hit rate 1.2% among 390,000; Q9Y253; Potency, µM (titrated, usually from 114 µM), hits mostly inhibitors; AID 588591; recombinant Pol eta, fluorescent DNA replication assay
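Pol eta (10 nM) was preincubated with compounds for 15 min at room temperature, after which fluorescent replication substrate (50 nM final) was added to start the reaction. Fluorescence was read kinetically at 0 and 10 min.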
WRN helicase inh: blocks human WRN helicase; Potency, µM (series often up to 114 µM), actives largely listed as inhibitors; hit rate 0.46% among 360,000; WRN helicase unwinding, fluorescent forked duplex, kinetic; Q14191; further: nearly all actives have a fitted effect of over 55% in size
Target sequence (Q14191 whole entry, looked up): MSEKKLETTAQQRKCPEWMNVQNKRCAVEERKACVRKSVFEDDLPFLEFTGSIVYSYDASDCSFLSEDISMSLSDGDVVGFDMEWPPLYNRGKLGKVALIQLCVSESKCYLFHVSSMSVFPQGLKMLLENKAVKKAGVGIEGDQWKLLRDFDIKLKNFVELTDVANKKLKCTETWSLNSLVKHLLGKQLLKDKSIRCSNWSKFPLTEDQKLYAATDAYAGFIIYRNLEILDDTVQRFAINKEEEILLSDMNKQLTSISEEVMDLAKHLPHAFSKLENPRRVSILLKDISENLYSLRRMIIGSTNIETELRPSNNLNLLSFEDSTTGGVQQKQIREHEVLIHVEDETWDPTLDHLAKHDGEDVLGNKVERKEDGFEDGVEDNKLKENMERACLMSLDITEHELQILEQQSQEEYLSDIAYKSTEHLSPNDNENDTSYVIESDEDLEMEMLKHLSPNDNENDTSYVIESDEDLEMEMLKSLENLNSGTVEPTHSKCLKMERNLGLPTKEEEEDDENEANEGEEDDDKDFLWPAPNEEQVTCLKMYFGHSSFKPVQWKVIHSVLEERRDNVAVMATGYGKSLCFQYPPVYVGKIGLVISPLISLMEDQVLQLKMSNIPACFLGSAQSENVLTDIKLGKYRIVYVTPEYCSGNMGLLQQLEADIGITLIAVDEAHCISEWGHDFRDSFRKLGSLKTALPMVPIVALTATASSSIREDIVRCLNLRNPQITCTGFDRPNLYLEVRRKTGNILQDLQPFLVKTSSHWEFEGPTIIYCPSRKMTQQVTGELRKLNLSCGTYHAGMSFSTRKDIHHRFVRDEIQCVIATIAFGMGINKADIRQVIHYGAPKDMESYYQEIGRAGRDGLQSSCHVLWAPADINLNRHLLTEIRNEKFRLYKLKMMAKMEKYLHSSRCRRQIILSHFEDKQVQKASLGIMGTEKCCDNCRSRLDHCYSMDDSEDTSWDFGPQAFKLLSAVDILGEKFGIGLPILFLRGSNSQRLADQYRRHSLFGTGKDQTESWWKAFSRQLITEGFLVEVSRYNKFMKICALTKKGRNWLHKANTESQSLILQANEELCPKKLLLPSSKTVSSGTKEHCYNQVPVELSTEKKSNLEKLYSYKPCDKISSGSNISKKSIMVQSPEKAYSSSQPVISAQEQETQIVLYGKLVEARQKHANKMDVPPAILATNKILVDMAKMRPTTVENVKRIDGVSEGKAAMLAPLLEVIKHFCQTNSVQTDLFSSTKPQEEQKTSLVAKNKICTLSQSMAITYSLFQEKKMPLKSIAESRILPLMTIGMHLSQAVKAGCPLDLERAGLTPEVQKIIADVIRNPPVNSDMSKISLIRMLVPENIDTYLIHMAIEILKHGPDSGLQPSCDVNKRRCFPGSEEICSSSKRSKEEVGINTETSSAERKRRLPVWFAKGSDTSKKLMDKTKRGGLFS
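Primary qHTS, 1536-well format. 20 nM WRN + compound, 15 min RT; start with 100 nM forked fluorophore/quencher duplex, 2 mM ATP (final); kinetic read ex 525/em 598 nm.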
Pol kappa inh: DNA polymerase kappa (human) inhibition | Q9UBT6 | purified Pol kappa, fluorescent DNA synthesis assay, 10 min | Potency, µM (series often up to 107 µM), actives largely listed as inhibitors | hit rate 0.53% among 400,000 | AID 588579
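Inhibition of 10 nM Pol kappa is measured by a fluorescent read-out at 0 and 10 min following addition of 50 nM substrate (final), with a 15-min room-temperature compound preincubation.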
Pol beta inh-2: Human Pol beta inhibitor hit validation | Pol beta primer extension/strand displacement, fluorescence kinetic | shares compounds with Pol beta inh-1 | AID 540280 | Potency, µM, usual class: inhibitors | hit rate 87% among 250; calls by dose curve
Klenow counter: Klenow polymerase inhibition, pol beta selectivity check; shares compounds with Pol beta inh-1; activity change, negative = inhibition, % at 57.1 µM; 250 tested, under 10 active; Klenow exo- polymerase counter-screen, fluorescent DNA substrate
HIV RT inh: inhibits HIV-1 reverse transcriptase in counter-screen. shares compounds with Pol beta inh-1. HIV-1 RT polymerase activity, counter-screen. activity % (negative = inhibition, positive = activation), % at 57.1 µM. 250 tested, under 10 active. AID 540301
POLB valid: validation of human DNA polymerase beta inhibitors. shares compounds with Pol beta inh-1. radiolabeled primer extension gel assay, phosphorimager. inhibition, % at 10 µM. hit rate 91% among 110. AID 540325;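 active means inhibition at 10 µM of 30% or more; inconclusive means no clear call, values can overlap the other calls; inactive means inhibition at 10 µM under 30%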
TbPGK inh: blocks T. brucei phosphoglycerate kinase; shares compounds with Pol kappa inh; TbPGK coupled GAPDH assay, Kinase-Glo luminescence; Potency, µM (highest dose often 57.5 µM), usual class: inhibitors; hit rate 79% among 500; AID 686980; further: nearly all actives have a fitted effect of over 65% in size
Pol iota confirm: Confirm cherry-picked inhibitors of human polymerase iota. shares compounds with Pol kappa inh. Pol iota primer extension, TAMRA/BHQ fluorescence. Potency, µM, usual class: inhibitors. hit rate 77% among 1,500
A number is an active result; – = inactive; ? = inconclusive; · = no result given; [ ] = another dose, or the depositor's remark. A selection: hits, their analogues and other compounds. The true share with any hit is near 2.4%. Unless noted, the call rests on the fitted dose curve; in most records, active means well fitted curve in the direction sought with a large enough effect; inconclusive means small, poorly fitted or top-dose-only effect, or another doubt; inactive means no such curve, though single readings can be large; an effect the other way counts as inactive or inconclusive.

SMILES | FEN1 inhibitor | Pol beta inh-1 | Pol iota inh | POLH inh | WRN helicase inh | Pol kappa inh | Pol beta inh-2 | Klenow counter | HIV RT inh | others
COc1ccc(CCNC(=O)c2nnn(CC(=O)Nc3ccc(C)cc3C)c2N)cc1OC | – | 0.56µM | 35µM | ? | – | – | 25 | – | – | POLB valid=52;Pol iota confirm=?
O=C(Cn1ncc(Cl)c(Cl)c1=O)NC1CCCCC1 | – | · | – | – | – | – | · | · | ·
CC1=C(c2ccc(C)cc2)S(=O)(=O)N(Cc2ccc(C(=O)NCc3cccc(C)c3)cc2)C1=O | – | – | – | – | · | – | · | · | ·
O=C1N=c2ccccc2=C1c1sc(=S)n(NC(=O)c2cccc(O)c2)c1O | – | – | ? | ? | – | – | · | · | ·
CCN(CC)c1ccc(C(=O)c2ccccc2C(=O)O)c(O)c1 | – | – | – | – | – | – | · | · | ·
CCN(CC)C(=O)c1sc2c(c1C)c(=O)n(-c1ccccc1)c(=O)n2Cc1c(C)cc(C)cc1C | – | – | – | – | · | – | · | · | ·
N#C/C(=C\c1ccc(OCc2ccc(Br)cc2)cc1)C(=O)Nc1cccc(C(=O)O)c1 | ? | 8.9µM | – | ? | –[11.6 µM] | – | 16 | – | – | Pol iota confirm=67
O=[N+]([O-])c1ccc(S(=O)(=O)N2CCN(c3nc(-c4cccs4)nc4ccccc34)CC2)cc1 | – | · | – | · | · | – | · | · | ·
CCc1ccc(NC(=S)/N=C(\N)Nc2nc(C)c3cc(CC)ccc3n2)cc1 | – | – | – | – | – | – | · | · | ·
C1=Cc2ccccc2/C1=C\c1cc[cH-]c1.[Fe+2].c1cc[cH-]c1 | 13µM | · | 1.8µM | · | · | 1.1µM | · | · | ·
Cc1cc(C)cc(OCCOCCn2c(-c3ccc(Cl)cc3)nc3ccccc3c2=O)c1 | – | – | – | – | · | – | · | · | ·
O=C1/C(=C\c2ccc(-c3ccccc3[N+](=O)[O-])o2)C(c2ccccc2)=NN1c1ccccc1 | – | – | 10µM | 50.1µM | – | – | · | · | ·
O=C(NCc1ccccc1)c1ccc(CS(=O)(=O)Cc2ccccc2F)o1 | – | – | – | – | – | – | · | · | ·
COc1ccc(OCC(=O)OCCN2C(=O)c3ccccc3C2=O)cc1 | – | 20µM | – | – | – | – | 31.6 | – | – | POLB valid=84.5
CCCCCCc1cc2cc(-c3nnc(-c4ccccc4OC)o3)c(=O)oc2cc1O | 44.7µM | 14.1µM | ? | 8.91µM | 44.7µM | 20µM | 7.08 | – | – | TbPGK inh=10.3µM
Cc1ccc(NC(=O)Cn2nc(C)n3cccc3c2=O)c(C)c1 | – | – | – | – | · | – | · | · | ·
CCOc1cc(/C=C2/C(=N)N3C(=NC2=O)SN=C3S(=O)(=O)C(C)C)ccc1OC(=O)c1ccco1 | – | – | – | 45µM | –[11.6 µM] | – | · | · | ·
